“And” between values parts separate entries of the source, which are not always exact repeats. Equal entries are not always repeated. Compounds without any hit were thinned out: in the full panel of roughly 83,000, 20% have a hit.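 Interpretation: 100, growth as untreated; towards 0, rising growth inhibition; 0, no net growth; 0 to -100, cell death. Compounds scoring below 10 were considered active.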 Values without a mark were called inactive. The source made the active and inactive calls.
What follows are compounds tested on SNB-75 CNS (assay: NCI-60 one-dose screen, 48 h (100 = growth as untreated, 0 = no growth, -100 = all killed)). Conditions: 1 µM.
Description: Growth inhibition of the SNB-75 human tumor cell line is measured as a screen for anti-cancer activity. Cells are grown in 96 well plates and exposed to the test compound for 48 hours. Compounds are tested at a single concentration, which is 10^-5 M for most compounds. The reported endpoint is percent growth (GI% or GIPRCNT), where numbers from 0 - 100% represent growth inhibition, and numbers from -100% - 0 represent cell death. For example, a value of 40 represents 60% growth inhibition. A value of 0 means no net growth occurred over the course of the experiment. A value of -40 indicates 40% of cells at the beginning of the experiment died by the end of the experiment. A value of -100 means all cells are dead at the end of the experiment.
NCI-60 Human Tumor Cell Lines Screen was performed using the standard one-dose NCI protocol, which is described in more detail at https://dtp.cancer.gov/discovery_development/nci-60/default.htm.
Compounds with GIPRCNT values below 10 were considered active. Activity score was based on GIPRCNT using the following formula: […]
Score is 0 for GIPRCNT values of 100 or above, 50 for GIPRCNT values of 0, and 100 for GIPRCNT values of -100.

Row | Structure (SMILES) | growth
1 | CC/C(=C(/c1ccc(O)cc1)c1ccc(OCCN(C)C(=O)CCOCCNC(=O)Cc2ccc3c(c2)CN([C@@H]2CCC(=O)NC2=O)C3=O)cc1)c1ccccc1 | 57%

Same assay, conditions: 10 µM

Row | Structure (SMILES) | growth
2 | CC/C(=C(/c1ccc(O)cc1)c1ccc(OCCN(C)C(=O)CCOCCNC(=O)Cc2ccc3c(c2)CN([C@@H]2CCC(=O)NC2=O)C3=O)cc1)c1ccccc1 | 27.8%

Same assay, conditions: 10 µM unless noted

Row | Structure (SMILES) | growth
3 | CN(C)CCOc1ccc(C(=O)C2[C@H](c3ccc(Cl)cc3)[C@@H](c3ccccc3)NC23C(=O)Nc2ccc(Cl)cc23)cc1 (stereo not given in full) | -90.7% (active)
4 | COc1ccc2[nH]cc(-c3cc4nc(-c5cn(C)c6ncccc56)cc(N)n4n3)c2c1 | 51.8%
5 | O=C1N/C(=N\c2nccs2)S/C1=C\c1ccc([N+](=O)[O-])cc1 | 34.1%
6 | COc1ccc([C@H]2C(C(=O)c3ccc(Cl)cc3)C3(N[C@@H]2c2ccccc2)C(=O)Nc2ccccc23)cc1 (stereo not given in full) | 35%
7 | O=C1c2cccc3c(N4CCN(c5ccccc5)CC4)ccc(c23)C(=O)N1c1cccc(-c2nn(-c3ccccc3)cc2-c2nc3ccccc3s2)c1 | 98.1%
8 | CCCCNc1ccc2c3c(cccc13)C(=O)N(c1cccc(-c3nn(-c4ccccc4)cc3-c3nc4ccccc4s3)c1)C2=O | 92.8%
9 | Cc1ccc(C(=O)C[n+]2cccc3c4ccccc4ccc32)cc1 | 43%
10 | COc1cccc(-c2ccc(/C=N/NC(=O)c3[nH]c4ccc(Br)cc4c3-c3ccccc3)s2)c1 | 36.8%
11 | Cc1ccc(Cl)cc1NC(=O)Nc1nc2ccc([N+](=O)[O-])cc2s1 | -26.6% (active)
12 | COc1c2c(cc3c1C(CCc1ccccc1)N(C)CC3)OCO2 (stereo not given) | -1.4% (active)
13 | Cc1ccc(C2CC(c3ccc(S(=O)(=O)NCCNc4nc(N(C)C)nc(N5CCOCC5)n4)cc3)=Nc3c(N)nc(N)nc3N2)cc1 (stereo not given) | 59.5%
14 | CCCCCCCCc1ccc(C(=O)Nc2ccc(C)c(OP(=O)(O)O)c2)cc1 | 89.8%
15 | CN(C)CCCc1ccc(Nc2cnn(C)c(=O)c2Cl)cc1 | 74.2%
16 | N/C(=N\c1nc2ccccc2s1)NC(=O)Nc1ccccc1[N+](=O)[O-] | 19.5%
17 | O=C(CSc1nnc(-c2ccc(-c3nc4ccc(Cl)cc4[nH]3)cc2)o1)Nc1ccccc1 | -16.8% (active)
18 | CN1CCc2c(sc3ncnc(N/N=C/c4cccc(Cl)c4Cl)c23)C1 | 76.3%
19 | COc1ccc(N=Nc2c(N)nn3c(-c4ccc(OC)c(OC)c4)ccnc23)cc1 | 82.3%
20 | O=C(CSc1nc2ccccc2c(=O)[nH]1)NNC(=O)c1ccccc1Cl | 72.6%
21 | O=C(c1ccc(O)cc1)C1[C@H](c2ccc(Cl)cc2)[C@@H](c2ccccc2)NC12C(=O)Nc1ccc(Br)cc12 (stereo not given in full) | -13% (active)

Row | Structure (SMILES) | growth
22 | Cc1nc(N)ncc1-c1ccc2ncnc(N3CCc4cc(F)c(Cl)cc43)c2c1 | 15.7%
23 | COc1ccc(NC(=O)CSc2nnc(-c3ccc(-c4nc5ccc(Cl)cc5[nH]4)cc3)o2)cc1 | 5.21% (active)
24 | COc1ccc(N=Nc2c(N)nn3c(N)c(C#N)c(-c4ccc(C)cc4)nc23)cc1 | 22.9%
25 | O=C(Nc1nc2ccccc2s1)Nc1ccccc1Cl | 20.4%
26 | Cc1cc(N=C(N)c2ccccc2)ccc1OCCCCCCCCn1ccnc1 | 12.5%
27 | CCCn1c(NC(=O)c2cccc(C(N)=O)c2)nc2ccc(CN3CCCCC3)cc21 | 128%
28 | O=C(NNC(=S)NC(=O)c1ccccc1)c1ccc(OCc2nc3ccc(Cl)cc3[nH]2)cc1 | -17.8% (active)
29 | C/C(=N\Nc1ccc(S(N)(=O)=O)cc1)c1cnn(-c2cc(=O)[nH]c3ccc(Br)cc23)c1C | 22%
30 | O=c1[nH]c2ccccc2cc1COc1ccc(Nc2nccc(-c3ccc(Cl)cc3)n2)cc1 | 60.5%
31 | O=C1Nc2cc(-c3ccc(NS(=O)(=O)c4ccc(C(F)(F)F)cc4)cc3)ccc2/C1=C/c1ccc[nH]1 | 18.6%
32 | COc1cc(C=O)ccc1Oc1nc(Nc2ccc(F)cc2)nc(N(C)C)n1 | 47.7% and 58.3%
33 | COc1ccc2[nH]cc(-c3cc(N)n4nc(-c5c[nH]c6ccccc56)cc4n3)c2c1 | 82.1%
34 | CC(=O)Nc1cccc(-n2c(COc3ccc(I)cc3)nc3ccccc32)c1 | 57.8% and 93.3%
35 | CC(C)C[C@H](NC(=O)[C@@H]1CCCCCCCCCCC(=O)N[C@@H](CC(=O)N2CCC[C@@H]2C2CCCC2)C(=O)N1)B(O)O | -77% (active)
36 | COc1ccc(-c2cc(C(=O)OCc3ccc(Br)cc3)nn2-c2ccc(S(C)(=O)=O)cc2)cc1OC | 60.5%
37 | O=C(N=Nc1c(O)[nH]c2ccc(Cl)cc12)c1ccc2nc(-c3ccc(Cl)cc3)[nH]c2c1 | -21.3% (active)
38 | CN(C)C(=O)c1cc(-c2ccc3ncnc(N4CCc5cc(F)c(Cl)cc54)c3c2)cnc1N | -28.8% (active)
39 | OC(c1ccccc1)(c1ccccc1)C1CCN(c2ccc3nnc(Cl)n3n2)CC1 | 61.3%
40 | COc1ccc(/C=C/C(=O)c2ccc(S(=O)(=O)NCCNc3nc(N(C)C)nc(N4CCOCC4)n3)cc2)cc1 | 61.8%

Source: PubChem BioAssay (NCI)
